Data as given in PubChem BioAssay.
Activity calls are given as the source filed them.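 Rule for the calls: active = compounds killing one labelled cell type while sparing the other, by normalised counts and ratio limits, not self-fluorescent; inactive = the rest.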

test: EMT-state selective cytotoxicity in co-culture – imaging, PC-3E GFP, TEM4-18 mCherry, primary screen (AID 1345086); conditions: PC-3E GFP / TEM4-18 mCherry co-culture, imaging cell counts; at 1 µM; actives lie on both sides; counts scaled to control wells, 1 = unselective;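 note: cells exposed to compound for 72 h before imaging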;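 for red/green cell ratio (normalised): normalised mesenchymal count divided by normalised epithelial count so high means epithelial killing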

SMILES | red/green cell ratio (normalised)
CN1CCC(=C2c3ccccc3Sc3ccccc32)CC1 | 1.08 (inactive)
Cc1ccsc1/C=C/C1=NCCCN1C | 1.28 (inactive)
Cc1ccccc1OCC(O)CO (stereo not drawn) | 1.04 (inactive)
O=c1ccc2ccccc2o1 | 1.12 (inactive)
CC(=O)OC/C=C(C)/C=C/C=C(C)/C=C/C1=C(C)CCCC1(C)C | 0.94 (inactive)
CCn1cc(C(=O)O)c(=O)c2cnc(N3CCCC3)nc21 | 0.88 (inactive)
Cc1c(NC(C)C)c(=O)n(-c2ccccc2)n1C | 0.88 (inactive)
NS(=O)(=O)c1cc2c(cc1Cl)NC(CSCc1ccccc1)=NS2(=O)=O | 1.25 (inactive)
Cc1ccc(C(=O)c2ccc(CC(=O)O)n2C)cc1 | 0.9 (inactive)
CCOc1ccc(NC(C)=O)cc1 | 1.26 (inactive)
OC(CCN1CCCCC1)(c1ccccc1)c1ccccc1 | 0.87 (inactive)
O=C(O)c1ccccc1C(=O)Nc1ccc(S(=O)(=O)Nc2nccs2)cc1 | 1 (inactive)
CCCCCCCCNC(C)C(O)c1ccc(SC(C)C)cc1 (stereo not drawn) | 1.4 (inactive)
CN(C)CCOC(=O)C(c1ccccc1)C1(O)CCCC1 (stereo not drawn) | 1.07 (inactive)
COc1ccc(C(=O)c2ccccc2O)c(O)c1 | 1.27 (inactive)
CN1CCC(OC(c2ccccc2)c2ccccc2)CC1 | 1.14 (inactive)
Cc1cc(-c2ccccc2)nnc1NCCN1CCOCC1 | 1.08 (inactive)
CCN(CC)CCOC(=O)C(c1ccccc1)C1CCCCC1 (stereo not drawn) | 0.94 (inactive)
CCC(=O)c1c(O)cc(O)cc1O | 0.9 (inactive)
NC(=O)NC1NC(=O)NC1=O (stereo not drawn) | 1.05 (inactive)

SMILES | red/green cell ratio (normalised)
CC1CCc2cc(F)cc3c(=O)c(C(=O)O)cn1c23 (stereo not drawn) | 1.19 (inactive)
CCCCN(CCCC)CCCOC(=O)c1ccc(N)cc1 | 1.16 (inactive)
Cn1c([N+](=O)[O-])cnc1COC(N)=O | 1 (inactive)
C[N+]12CCC(CC1)C(OC(=O)C(O)(c1ccccc1)c1ccccc1)C2 (stereo not drawn) | 1.14 (inactive)
O=C1c2c(O)cccc2Cc2cccc(O)c21 | 0.95 (inactive)
CCN(CC)CCNc1ccc(CO)c2sc3ccccc3c(=O)c12 | 1.17 (inactive)
O=C(O)CCC(=O)c1ccc(-c2ccccc2)cc1 | 1.07 (inactive)
COc1cccc(OC)c1C(=O)N[C@@H]1C(=O)N2[C@@H]1SC(C)(C)[C@@H]2C(=O)O | 1 (inactive)
O=C(O)CCNC(=O)c1ccccc1 | 0.71 (inactive)
CCN1CCCC(OC(=O)C(c2ccccc2)c2ccccc2)C1 (stereo not drawn) | 1.28 (inactive)
CCCCC(CC)CN1CN(CC(CC)CCCC)CC(C)(N)C1 (stereo not drawn) | 1.02 (inactive)
CCN(CCCc1ccccc1)CCCc1ccccc1 | 0.99 (inactive)
CC1(C)OC(=O)NC1=O | 1.18 (inactive)
Nc1ccc(S(=O)(=O)NC(=O)c2ccccc2)cc1 | 1.62 (inactive)
CCCCOc1ccc(C(=O)CCN2CCCCC2)cc1 | 1.3 (inactive)
COc1cc(NS(=O)(=O)c2ccc(N)cc2)ncn1 | 1.16 (inactive)
NC(N)=NS(=O)(=O)c1ccc(N)cc1 | 1.03 (inactive)
Cc1cc(CC(=O)O)n(C)c1C(=O)c1ccc(Cl)cc1 | 0.89 (inactive)
C[C@H](N)[C@H](O)c1cccc(O)c1 | 1.4 (inactive)

same assay, conditions: PC-3E GFP / TEM4-18 mCherry co-culture, imaging cell counts; measured here: epithelial PC-3E GFP cell survival; at 1 µM

SMILES | normalised cell number
CN1CCC(=C2c3ccccc3Sc3ccccc32)CC1 | 1.03
Cc1ccsc1/C=C/C1=NCCCN1C | 1.08
Cc1ccccc1OCC(O)CO (stereo not drawn) | 1.05
O=c1ccc2ccccc2o1 | 0.98
CC(=O)OC/C=C(C)/C=C/C=C(C)/C=C/C1=C(C)CCCC1(C)C | 1
CCn1cc(C(=O)O)c(=O)c2cnc(N3CCCC3)nc21 | 1
Cc1c(NC(C)C)c(=O)n(-c2ccccc2)n1C | 0.91
NS(=O)(=O)c1cc2c(cc1Cl)NC(CSCc1ccccc1)=NS2(=O)=O | 1.02
Cc1ccc(C(=O)c2ccc(CC(=O)O)n2C)cc1 | 1.11
CCOc1ccc(NC(C)=O)cc1 | 1.07
OC(CCN1CCCCC1)(c1ccccc1)c1ccccc1 | 1.06
O=C(O)c1ccccc1C(=O)Nc1ccc(S(=O)(=O)Nc2nccs2)cc1 | 1.18
CCCCCCCCNC(C)C(O)c1ccc(SC(C)C)cc1 (stereo not drawn) | 0.68
CN(C)CCOC(=O)C(c1ccccc1)C1(O)CCCC1 (stereo not drawn) | 1.42
COc1ccc(C(=O)c2ccccc2O)c(O)c1 | 1.28
CN1CCC(OC(c2ccccc2)c2ccccc2)CC1 | 1.05
Cc1cc(-c2ccccc2)nnc1NCCN1CCOCC1 | 1.01
CCN(CC)CCOC(=O)C(c1ccccc1)C1CCCCC1 (stereo not drawn) | 0.95
CCC(=O)c1c(O)cc(O)cc1O | 1.06
NC(=O)NC1NC(=O)NC1=O (stereo not drawn) | 1.06

SMILES | normalised cell number
CC1CCc2cc(F)cc3c(=O)c(C(=O)O)cn1c23 (stereo not drawn) | 0.89
CCCCN(CCCC)CCCOC(=O)c1ccc(N)cc1 | 1.04
Cn1c([N+](=O)[O-])cnc1COC(N)=O | 1.01
C[N+]12CCC(CC1)C(OC(=O)C(O)(c1ccccc1)c1ccccc1)C2 (stereo not drawn) | 1.17
O=C1c2c(O)cccc2Cc2cccc(O)c21 | 1.25
CCN(CC)CCNc1ccc(CO)c2sc3ccccc3c(=O)c12 | 0.63
O=C(O)CCC(=O)c1ccc(-c2ccccc2)cc1 | 1.07
COc1cccc(OC)c1C(=O)N[C@@H]1C(=O)N2[C@@H]1SC(C)(C)[C@@H]2C(=O)O | 1.16
O=C(O)CCNC(=O)c1ccccc1 | 1.22
CCN1CCCC(OC(=O)C(c2ccccc2)c2ccccc2)C1 (stereo not drawn) | 0.93
CCCCC(CC)CN1CN(CC(CC)CCCC)CC(C)(N)C1 (stereo not drawn) | 0.84
CCN(CCCc1ccccc1)CCCc1ccccc1 | 1.13
CC1(C)OC(=O)NC1=O | 1.2
Nc1ccc(S(=O)(=O)NC(=O)c2ccccc2)cc1 | 0.9
CCCCOc1ccc(C(=O)CCN2CCCCC2)cc1 | 1.09
COc1cc(NS(=O)(=O)c2ccc(N)cc2)ncn1 | 0.74
NC(N)=NS(=O)(=O)c1ccc(N)cc1 | 0.95
Cc1cc(CC(=O)O)n(C)c1C(=O)c1ccc(Cl)cc1 | 1.1
C[C@H](N)[C@H](O)c1cccc(O)c1 | 0.79
